Shown are actives, neighbours in structure and some others; about 28% of the full set was active somewhere.
D1 allo mod: allosteric modulators of human D1 dopamine receptor; 58,000 compounds, 5.9% hits; B-score at 10 µM; HEK293 D1, CRE-luciferase, dopamine EC30 potentiation; actives deviate in either direction;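 active = luminescence count or its row- and column-corrected plate score outside the 99.7% band of the plate's sample wells, on either side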
CYP2C9 activ: increases human cytochrome P450 2C9 activity | P11712 | activation factor at 5 µM | 96,000 compounds, 1.4% hits | recombinant CYP2C9, luciferin-H conversion, luminescence; hits give high values; factor 1 = untreated enzyme, 0 = blocked;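 active = activation factor of 2 or more for CYP2C9 at a 5 µM dose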;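 note: 0 = sulfaphenazole-blocked wells and 1 = vehicle-only wells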
CYP2C19 inh: inhibitors of human CYP2C19; P33261; CYP2C19 Supersomes, luciferin-H EGE luminescence, 30 min; inhibition, % at 5 µM; 96,000 compounds, 21% hits;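 active = CYP2C19 inhibition above a set limit at 5 µM in the primary screen, cut at about 50% in these data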;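 note: plate controls were negative control wells for no effect and 2.5 mM tranylcypromine positive control for full effect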
CYP2C9 inh: human CYP2C9 inhibition; P11712; CYP2C9 Supersomes, luciferin-H conversion, luminescence; inhibition, % at 5 µM; 96,000 compounds, 20% hits;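 active = blocking of liver enzyme CYP2C9 beyond about 50% at 5 µM, limit read from the data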
hDAT+cocaine: human DAT dopamine uptake with cocaine, either direction | 110,000 compounds, 1.3% hits | LLC-PK1 hDAT cells, [14C]-dopamine uptake with cocaine IC80; actives deviate in either direction | Q01959 | B-score at 10 µM | AID 449768;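 active = Z score or B-score, a plate-position-corrected score, falls beyond the plate's 99.7% confidence bounds, in either direction; inactive = both scores lie inside the 99.7% bounds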;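 note: scored against the spread of the other compound wells on the same plate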
Target sequence (Q01959 whole entry, looked up): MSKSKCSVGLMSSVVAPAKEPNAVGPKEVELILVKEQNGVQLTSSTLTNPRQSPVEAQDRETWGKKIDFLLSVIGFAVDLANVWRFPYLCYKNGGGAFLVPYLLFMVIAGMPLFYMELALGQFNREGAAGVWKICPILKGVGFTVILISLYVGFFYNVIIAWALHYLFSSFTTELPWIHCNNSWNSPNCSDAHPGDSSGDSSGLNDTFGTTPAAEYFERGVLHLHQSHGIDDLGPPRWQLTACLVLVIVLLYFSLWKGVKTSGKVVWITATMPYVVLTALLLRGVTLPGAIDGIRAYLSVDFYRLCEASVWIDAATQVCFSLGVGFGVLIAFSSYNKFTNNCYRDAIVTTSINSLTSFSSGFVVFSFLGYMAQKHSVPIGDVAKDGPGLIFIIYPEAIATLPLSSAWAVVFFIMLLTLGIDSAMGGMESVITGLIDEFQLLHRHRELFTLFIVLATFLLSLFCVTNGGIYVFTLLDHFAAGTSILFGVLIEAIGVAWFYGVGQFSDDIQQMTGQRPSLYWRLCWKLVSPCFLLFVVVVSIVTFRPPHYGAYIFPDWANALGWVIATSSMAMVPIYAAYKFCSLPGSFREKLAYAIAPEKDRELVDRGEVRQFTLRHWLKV
CYP2C19 act: increases human CYP2C19 enzyme activity; AID 1025; P33261; recombinant CYP2C19, luciferin-H EGE luminescence; hits give high values; 0 = fully inhibited enzyme, 1 = untreated enzyme; 96,000 tested, under 10 active; activation factor at 5 µM;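 active = activation factor of at least 2 at 5 µM in the primary screen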;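 note: 0 = wells with 2.5 mM tranylcypromine and 1 = vehicle-only wells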
An asterisk follows results filed as active; . = not tested or not shown.

SMILES	D1 allo mod	CYP2C9 activ	CYP2C19 inh	CYP2C9 inh	hDAT+cocaine	CYP2C19 act
CC(=O)c1cc(-c2ccc(F)cc2)n(CC(=O)NCc2cccs2)c1C	-0.24	0.5	81*	49	-0.72	0.2
O=C(Oc1c(CN2CCOCC2)cc(Cl)c2cccnc12)c1ccc(F)cc1	-1.1	0.4	34	62*	-0.058	0.7
C=CCNc1nc(Nc2ccc(OC)cc2)nc(OCC)n1	.	1	10	3	0.85	0.9
CCn1c(SCc2ccc(C(=O)Nc3nccs3)cc2)nnc1-c1ccc(NC(C)=O)cc1	.	0.2	42	85*	-0.76	0.6
CCN1C(=S)SC(=O)C1=C1C=C(C)N(CCO)C(C)=C1	0.055	0.6	34	38	-0.48	0.7
Cc1ccc2c(CC(=O)Nc3nc(C)cs3)coc2c1	-0.03	0.8	24	23	0.59	0.8
Cc1ccc(-n2nnnc2SCn2nnc3ccccc3c2=O)c(C)c1	.	1.7	30	-66	0.076	0.7
N#C/C(=N\Nc1cccc(Cl)c1)C(=O)c1ccccc1	.	0.4	32	63*	0.45	0.7
CCOC(=O)c1sc2nc(N3CCOCC3)c3c(c2c1N)CCCC3	1.2	0.9	2	9	0.34	1
CS(=O)CCC(NS(=O)(=O)c1ccccc1)C(=O)O (stereo not given)	-0.95	0.9	-17	5	-0.0034	1.2
COC(=O)C1=C(N)Oc2cc(C)n(Cc3cccnc3)c(=O)c2C1c1cccc(OC)c1OC (stereo not given)	0.087	0.5	35	50*	-0.28	0.7
Cc1ccc(NC(=O)C(C)Sc2nnc(-c3cccnc3)n2-c2ccccc2)cc1 (stereo not given)	.	1	1	-4	2.1	1
COC(=O)/C=C/CSC1=N/C(=C/c2ccc(-n3cncn3)cc2)C(=O)N1	.	0.7	2	25	-0.26	1
O=C(NC1CCCC1)C(c1ccncc1)N(Cc1ccccc1)C(=O)Cc1cccs1 (stereo not given)	.	0.6	61*	39	-0.79	0.4
COc1ccc(Cc2nc(-c3ccc(Br)o3)no2)cc1OC	.	0.4	88*	65*	-0.22	0.1
O=S(=O)(c1cnc[nH]1)N1CCN(c2ccccc2)CC1	.	0.5	64*	48	-0.91	0.4
Cc1ccc(S(=O)(=O)N2CCN(C(=O)c3cc4c(C)nn(-c5ccccc5C)c4s3)CC2)cc1	.	0.4	42	63*	0.54	0.6
C=CCSc1nc(C)c(CC(=O)OCC(C)C)c(=O)[nH]1	0.031	0.7	47	30	0.81	0.5
Cc1ccc2[nH]cc(C(=O)CN3CCN(c4ccccn4)CC3)c2c1	-2.4	0.2	87*	84*	0.087	0.1
Cc1cccc(N2CCN(C(=O)C3CCCN(S(=O)(=O)c4cnc[nH]4)C3)CC2C)c1 (stereo not given)	-0.31	.	.	.	0.33	.
Cc1ccccc1OCCNC(=O)CNC(=O)c1ccccc1O	0.16	0.6	43	42	-0.35	0.6
O=C(NCC(=O)N(Cc1cccs1)C(C(=O)NC1CCCCC1)c1ccncc1)c1ccco1 (stereo not given)	.	.	.	.	-0.17	.
Cc1ccc(S(=O)(=O)N/N=C/c2ccc(OS(=O)(=O)c3ccc(C)c([N+](=O)[O-])c3)cc2)cc1	.	0.1	21	91*	0.14	0.8
CSc1nc(-c2ccccc2)[nH]c(=S)c1C(C)=O	.	0.5	20	55*	0.067	0.8
CN(C)CCCC(=O)c1ccc2c(c1)OCO2	.	1.1	-6	-10	-0.69	1.1
SMILES	D1 allo mod	CYP2C9 activ	CYP2C19 inh	CYP2C9 inh	hDAT+cocaine	CYP2C19 act
O=C(NC(=S)N1CCCc2ccccc21)c1ccccc1	.	0.9	51*	6	0.15	0.5
Cc1ccccc1N/C=C/C(=C(C#N)C#N)N(C)C	.	0.7	42	34	1.1	0.6
CC1CCCCC1NC(=O)CSc1nnc(COc2ccccc2Cl)o1 (stereo not given)	0.27	1.1	21	-10	-0.43	0.8
COc1ccc(N2CCN(C(=O)c3ccc4c(c3)OCO4)CC2)cc1	-0.15	0.9	-1	13	.	1
CCN1CCN(C(C(=O)NC2CCCCC2)c2ccc(Cl)cc2)CC1 (stereo not given)	.	1.3	43	-29	-0.3	0.6
Cc1ccccc1Nc1nc(N)nc(CN2C(=O)NC3(CCCCC3C)C2=O)n1 (stereo not given)	0.1	1.1	8	-8	-7.6*	0.9
Brc1cc(Br)c2nc(-c3cccs3)ccc2c1	.	1	-24	5	-0.44	1.2
COc1ccc(NC(=O)CC2C(=O)N(c3cccc(C)c3)C(=O)N2C2CCCCC2)cc1 (stereo not given)	.	0.5	56*	47	1.2	0.4
O=C(NCc1nc2ccccc2[nH]1)C1=C[C@H](c2ccc3c(c2)OCO3)C[C@H](OCc2ccc(CO)cc2)O1	.	.	.	.	1.1	.
CCn1cc(C(=O)N2CCN(Cc3ccc4c(c3)OCO4)CC2)c(=O)c2ccc(C)nc21	.	1	-4	2	1.9	1
CC(Sc1ccc2c(c1)OCCO2)C(=O)Nc1ccc2c(c1)OCO2 (stereo not given)	0.4	0.1	100*	90*	.	0
CNc1nc2ccccc2n1/N=C/c1cccc(OC)c1OC	.	1	13	2	0.43	0.9
CSc1nc(-c2ccccc2)nn1S(=O)(=O)c1ccccc1	.	.	.	.	0.14	.
C=CCn1c(SCC(=O)Nc2ccccc2C)nnc1-c1ccncc1	0.52	0.8	74*	23	0.011	0.3
COc1ccc(OC)c(Nc2nc(-c3sc(N)nc3C)cs2)c1	2	0.3	53*	73*	1.1	0.5
O=C(Oc1ccc(C(=S)N2CCOCC2)cc1Br)c1cc(Cl)ccc1Cl	.	2.4*	4	-137	-0.89	1
COC(=O)c1[nH]c2ccccc2c1NC(=O)CN1CCN(C(=O)c2ccco2)CC1	0.015	0.7	30	25	0.083	0.7
Cc1cc(N2CCOCC2)c(F)cc1C(=O)c1ccccc1	.	0.9	59*	13	0.59	0.4
O=c1[nH]c2cc3c(cc2cc1CN(Cc1cccs1)Cc1nnnn1Cc1ccco1)OCCO3	2.3	0.7	27	32	2.8	0.7
Cn1ccnc1C(O)c1cc(C(C)(C)C)c(O)c(C(C)(C)C)c1 (stereo not given)	0.49	0.2	24	76*	-0.006	0.8
CCc1nnc(NCC(=O)N2CCc3ccccc32)s1	.	0.4	48	60*	0.28	0.5
CCc1nc(N2CCCC2C(=O)O)c2oc3ccccc3c2n1 (stereo not given)	1	1	3	-2	0.21	1
O=C(CSc1nc(-c2ccccc2Cl)ns1)NCc1ccco1	0.13	0.4	36	63*	-1.1	0.6
Oc1ccc(N=Nc2n[nH]c(-c3ccc(Cl)cc3)n2)cc1	.	2*	20	-104	-0.77	0.8
O=C(NCc1ccco1)c1nnc(Cc2ccc(Cl)cc2)o1	.	1.3	23	-31	2.6*	0.8
Cc1ccc(NC2c3ccccc3C(=O)N2CCN2CCOCC2)cc1 (stereo not given)	.	0.7	82*	27	-1.5	0.2

Assay outcomes deposited in PubChem BioAssay by several laboratories.
